# Source: PubChem BioAssay (several laboratories)
# BoNT-A LC inh2 = inhibitors of Botulinum neurotoxin A light chain protease | multiplex microsphere protease substrate cleavage, flow cytometry | inhibition, % at 10 µM | hit rate 0.17% among 360,000; note: plate controls were buffer without enzyme for full effect and enzyme alone for no effect
# PriA SSB inh = K. pneumoniae PriA-SSBct interaction inhibition; AlphaScreen SSBct-PriA binding, biotinylated peptide; inhibition, % at 33 µM; hit rate 0.6% among 430,000; AID 1272365; in the data active = inhibition mostly above about 37%, no sharp cut-off; inactive = mostly below about 20%;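 note: plate controls were negative control peptide for no effect and reference peptide for full effect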
# BoNT-F LC inh = inhibitors of Botulinum neurotoxin F light chain protease. Multiplex microsphere protease cleavage assay, flow cytometry. inhibition, % at 10 µM. hit rate 0.22% among 360,000. AID 588497; in the data active = inhibition above about 35%, passing the limit was not always enough; inconclusive = no clear call, values can overlap the other calls; note: plate controls were buffer without enzyme for full effect and enzyme alone for no effect
# Anthrax LF prot = inhibitors of Bacillus anthracis lethal factor protease; P15917; multiplex microsphere protease cleavage assay, LF; inhibition, % at 10 µM; hit rate 0.12% among 360,000; AID 588501; note: plate controls were buffer without enzyme for full effect and enzyme alone for no effect
# Target sequence (P15917 whole entry, looked up): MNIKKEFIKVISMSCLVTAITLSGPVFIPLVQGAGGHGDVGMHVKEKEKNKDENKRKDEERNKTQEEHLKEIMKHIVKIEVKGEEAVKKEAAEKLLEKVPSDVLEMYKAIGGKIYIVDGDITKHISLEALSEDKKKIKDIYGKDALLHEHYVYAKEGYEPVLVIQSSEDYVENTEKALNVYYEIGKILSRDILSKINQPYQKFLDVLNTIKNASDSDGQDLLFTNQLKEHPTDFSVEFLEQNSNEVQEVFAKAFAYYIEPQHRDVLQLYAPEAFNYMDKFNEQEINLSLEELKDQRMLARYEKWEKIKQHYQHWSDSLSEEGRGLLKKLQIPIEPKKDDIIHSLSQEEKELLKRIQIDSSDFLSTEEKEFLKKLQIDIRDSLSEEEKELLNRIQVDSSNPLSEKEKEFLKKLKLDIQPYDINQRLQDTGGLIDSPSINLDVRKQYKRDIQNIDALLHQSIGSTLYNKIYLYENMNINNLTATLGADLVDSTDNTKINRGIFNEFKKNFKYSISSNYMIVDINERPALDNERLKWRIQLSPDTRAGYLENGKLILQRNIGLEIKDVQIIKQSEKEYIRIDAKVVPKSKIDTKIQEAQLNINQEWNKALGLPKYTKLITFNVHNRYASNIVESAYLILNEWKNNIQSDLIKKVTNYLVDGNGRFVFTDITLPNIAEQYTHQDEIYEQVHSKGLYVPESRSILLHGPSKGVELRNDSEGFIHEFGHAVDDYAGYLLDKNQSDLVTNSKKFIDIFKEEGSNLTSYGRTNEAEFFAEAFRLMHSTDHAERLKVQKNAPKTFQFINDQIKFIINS
# Autofluor counter = flagged as autofluorescent in microsphere protease counterscreen; fluorescence intensity (test concentration not listed); AID 624483; hit rate 3.1% among 360,000; compound autofluorescence counterscreen, microsphere flow cytometry; stronger effect = higher value; in the data active = fluorescence intensity above about 16000; inconclusive = no clear call, values can overlap the other calls
# * hit, by the source's call; ? = inconclusive; nt = no result given. Sampled rows, rich in hits. Any-hit rate of the full collection: about 3.1%. Cut-off read from the data, not from the text of the source, unless noted: active = inhibition above about 30%; inconclusive = no clear call, values can overlap the other calls; inactive = below that.
SMILES,BoNT-A LC inh2,PriA SSB inh,BoNT-F LC inh,Anthrax LF prot,Autofluor counter
COc1cccc(-c2nc(NC(C)C)c3ccccc3n2)c1O,-4,15,-7,-6,24838*
O=C(COc1ccccc1)Nc1nc2c(s1)-c1cccc3cccc-2c13,nt,42*,nt,nt,nt
CCc1ccccc1N1C(=O)CC(=O)NC1=O,0,-8,1,-2,3909
Cc1nn(Cc2ccc(Cl)c(Cl)c2)c(C)c1NC(=O)c1cc(-c2ccc3c(c2)OCO3)on1,?,8,9,-19,19313*
CCc1cc(C(=O)NNC(=S)NC2CCCCC2)cs1,-2,-4,-7,-2,5937
O=C(O)c1cc(N/N=C/c2ccc3c(c2)OCCO3)ccc1Cl,2,nt,38*,1,2521
CCOC(=O)C(CC)Sc1cc(C)c(C#N)c2nc3ccccc3n12 (stereo not given),nt,-10,nt,nt,nt
COc1ccc(NC(=O)CSc2ccc3c4c(cccc24)C(=O)c2ccccc2-3)cc1,23,-13,8,14,9656
COc1ccc(OC)c(NC(=O)c2ccc(S(=O)(=O)N3CCN(C)CC3)cc2)c1,0,-2,-2,-1,22427*
CCCCC(=O)Nc1nc(C)c(C(C)=O)s1,-2,-4,-7,1,6253
Cc1ccc(C(=O)Nc2cnc3ccccn3c2=O)cc1,-2,-21,-6,-1,24404*
CCOC(=O)c1c(NC(=O)C(C)Sc2cccc[n+]2[O-])sc2c1CCN(Cc1ccccc1)C2 (stereo not given),45*,26,12,8,8502
O=C(CN1CCN(c2nc(-c3ccc(F)cc3)cs2)CC1)Nc1ccc2c(c1)OCO2,-2,2,-6,-5,16899*
Cn1ccc(C(=O)Nc2ccc(-c3nc4ccccc4[nH]3)cc2)n1,nt,-1,nt,nt,nt
COc1ccccc1NC(=O)C1=C(C)Nc2nnnn2C1c1cc(Br)ccc1OC (stereo not given),-4,-7,-5,-2,23731*
CCN(CC)S(=O)(=O)c1ccc(-c2nnc(SCC(C)=O)o2)cc1,-1,1,-5,1,16485*
Cc1ccc(Cl)cc1NC(=O)CC(C)n1nc(C)c(Cl)c1C (stereo not given),nt,-4,nt,nt,nt
O=C(c1ccccc1F)N1CCN(c2ccccn2)CC1,2,4,-6,2,2857
COC(=O)c1cn[nH]c1NC(=S)Nc1ccc(Cl)c(Cl)c1,0,-15,-9,-6,9891
CCCC(=O)Nc1ccc(C(=O)NCCNC(=O)c2ccc(F)c(F)c2)cc1,nt,-4,nt,nt,nt
COc1ccccc1CNC(=O)C(=O)NCC1CCN(C)CC1,nt,-10,nt,nt,nt
C=CCNC(=O)Cc1csc(NC(=O)OC)n1,nt,-1,nt,nt,nt
CCOC(=O)c1cc(CC)sc1NC(=O)c1ccc(N2CCOCC2)c([N+](=O)[O-])c1,3,8,3,0,19127*
COC(=O)c1ccc(Oc2nc(Nc3ccccc3)nc(N(C)C)n2)cc1,-4,-8,-6,0,20995*
O=C(Nc1ccccc1)Nc1ccc(Oc2ncnc3cc(Cl)ccc23)nc1,nt,-8,nt,nt,nt
SMILES,BoNT-A LC inh2,PriA SSB inh,BoNT-F LC inh,Anthrax LF prot,Autofluor counter
CN(C(=O)COC(=O)COc1ccccc1F)C1CCS(=O)(=O)C1 (stereo not given),-4,-11,38*,-12,5902
CCCCn1c(N)c(N(CCOC)C(=O)CSCc2cccc(C)c2)c(=O)[nH]c1=O,6,49*,1,?,?
O=[N+]([O-])c1ccc(Cl)c(CN2CCCCCC2)c1,6,-9,31,-5,3067
O=C(N[C@H]1CCN(c2nccs2)C1)c1ccncc1,nt,2,nt,nt,nt
COc1cc(C2CC(C(F)(F)F)n3ncc(C(=O)N4CCN(C(c5ccccc5)c5ccccc5)CC4)c3N2)cc(OC)c1OC (stereo not given),nt,3,nt,nt,nt
Cc1ccccc1-c1nnc(SCC(=O)Nc2ccc3c(c2)OCCO3)n1N,2,0,-5,?,?
O=C(COc1ccccc1)NCC1CCN(Cc2cccs2)CC1,nt,-15,nt,nt,nt
Clc1cccc(OCCCCCN2CCOCC2)c1,1,-10,0,6,3496
CCCCNC(=O)COC(=O)c1cc(F)c(F)cc1Cl,0,-19,-1,-1,23808*
Cn1cccc1[C@@H](O)CCNC(=O)Cc1ccsc1,nt,-7,nt,nt,nt
CCOCCn1c(=NC(=O)CCc2ccccc2)sc2cc([N+](=O)[O-])ccc21,nt,-10,nt,nt,nt
O=C(COc1ccc(F)cc1)Nc1nnc(-c2ccncc2)s1,-3,-16,-8,-4,18059*
Cc1ccc(S(=O)(=O)N2CC3(C)CN(S(=O)(=O)c4ccc(C)cc4)CC(C)(C2)C3O)cc1 (stereo not given),0,-12,8,0,9708
COc1ccc(C=NN=C2SC(CC(=O)O)C(=O)N2c2ccc(O)cc2)cc1OC (stereo not given),nt,-5,nt,nt,nt
Cc1ccc(CNc2nccn(-c3cccc(Cl)c3C)c2=O)cc1,nt,46*,nt,nt,nt
O=C(Nc1ccc2c(c1)N(C(=O)C1CCCO1)CC2)c1ccc(C(F)(F)F)cc1 (stereo not given),nt,-17,nt,nt,nt
Cc1cc([N+](=O)[O-])nn1CC(=O)N1N=C(C(F)F)CC1(O)C(F)F (stereo not given),-1,-8,-4,-2,2469
CN(C)C(=O)COC(=O)c1cc(Cl)cc(Cl)c1N,2,-6,-8,-20,7240
COc1cccc(CSc2nc3sc(C)c(C)c3c(=O)n2Cc2ccco2)c1,6,-14,8,-12,19855*
Cc1ccc(S(=O)(=O)NCc2ccc(N3CCN(C(=O)OC(C)(C)C)CC3)cc2)cc1,-2,-10,3,0,6092
CC(=O)N1CCC(CN2CCOCC2)CC1,nt,2,nt,nt,nt
COc1ccc(C(=O)Nn2c(SCC(=O)c3ccc(Cl)cc3)nc3ccccc3c2=O)cc1,0,1,0,-1,20288*
CCN1CCN(CC(O)COC(C)C)CC1 (stereo not given),0,-6,-1,-2,20191*
CC1CCN(S(=O)(=O)c2cccc(C(=O)NCc3ccco3)c2)CC1,-1,3,-3,-3,23763*
Cc1ccc(-n2cc(C(=O)NC3CCCCC3)nn2)cc1C,nt,-13,nt,nt,nt
SMILES,BoNT-A LC inh2,PriA SSB inh,BoNT-F LC inh,Anthrax LF prot,Autofluor counter
Cc1nc2ncccc2c(=O)n1-c1cccc(NC(=O)C2CCCC2)c1,nt,3,nt,nt,nt
C=CCN1C(=O)C2(/C(=C(\O)c3ccc4c(c3)OCCO4)C(=O)C(=O)N2CCCOC)c2ccccc21 (stereo not given),0,nt,-2,0,23166*
Cc1ccc2c(c1)CCCN2C(=O)c1ccco1,2,4,-1,-1,22783*
Cc1cc(CCNC(=O)NC(C)(C)C)on1,nt,-8,nt,nt,nt
c1ccc(CCCN2CCN(CCOC(c3ccccc3)c3ccccc3)CC2)cc1,0,8,2,-1,5680
CCOC(=O)C1=C(C)NC(C)=C(C(=O)OCC)C1/C=C/c1ccccc1,3,-45,2,1,22125*
COc1ccc(-n2nnc3c(=O)n(Cc4ccccc4C)cnc32)cc1,-1,-16,-13,-7,11273
CCOC(=O)c1ccc(NC(=S)N2CCN(S(C)(=O)=O)CC2)cc1,-1,-15,-1,-3,16800*
Cc1cccc(-c2nc(CS(=O)CC(=O)NC3CCCCC3)c(C)o2)c1 (stereo not given),0,4,-1,1,5183
